# Assay results: the supplement of paper PMC8007513
# Counter-ions that a name gives are not always drawn. ± gives the standard error. About 130 (10%) of roughly 1,300 compounds showed an effect of 50% or more. What follows is part of a selection rich in strong results, with near analogues and random picks from the rest.
# Tested on: Trichoderma virens ATCC 9645
# Experiment: growth yield (OD600) with compound + IPBC relative to untreated control; higher = less growth inhibition
# Conditions: compound concentration: 100 uM, IPBC concentration: 200 ng/ml
# In short: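 Trichoderma virens ATCC 9645 spores from 7-day potato dextrose agar plates were suspended in potato dextrose broth at 15,000 spores ml^−1. Aliquots of 100 μl with library compounds at 100 μM final, with or without a co-applied biocide at 200 ng ml^−1, were grown in 96-well plates at 30 °C. OD600 was read at 40 h and 72 h on a BioTek EL800. Growth is expressed relative to the control without either agent, as means of duplicate screens.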
Compound,growth yield (40 h) [%],growth yield (72 h) [%]
CCC(C)n1ncn(-c2ccc(N3CCN(c4ccc(OCC5COC(Cn6cncn6)(c6ccc(Cl)cc6Cl)O5)cc4)CC3)cc2)c1=O (stereo not drawn) [Itraconazole] + CCCCNC(=O)OCC#CI [3-iodo-2-propynyl butylcarbamate (IPBC)],14.3 ± 1.9,11.3 ± 1.7
CN[C@H]1CC[C@@H](c2ccc(Cl)c(Cl)c2)c2ccccc21 [Sertraline] + CCCCNC(=O)OCC#CI [3-iodo-2-propynyl butylcarbamate (IPBC)],30.8 ± 4.1,82.5 ± 2
CC[C@@H]([C@H](C)O)n1ncn(-c2ccc(N3CCN(c4ccc(OC[C@@H]5CO[C@@](Cn6cncn6)(c6ccc(F)cc6F)C5)cc4)CC3)cc2)c1=O [Posaconazole] + CCCCNC(=O)OCC#CI [3-iodo-2-propynyl butylcarbamate (IPBC)],3.97 ± 1.4,3.78 ± 1.7
C[N+]1([O-])[C@@H]2C[C@@H](OC(=O)[C@H](CO)c3ccccc3)C[C@H]1[C@@H]1O[C@@H]12 (stereo partly drawn) [Scopolamin-N-oxide hydrobromide] + CCCCNC(=O)OCC#CI [3-iodo-2-propynyl butylcarbamate (IPBC)],103 ± 2.2,102 ± 1.1
CO[C@@]1(NC(=O)C(C(=O)O)c2ccc(O)cc2)C(=O)N2C(C(=O)O)=C(CSc3nnnn3C)CO[C@@H]21 (stereo partly drawn) [Moxalactam disodium salt] + CCCCNC(=O)OCC#CI [3-iodo-2-propynyl butylcarbamate (IPBC)],97.1 ± 14,96 ± 7.7
CCN1CC(CCN2CCOCC2)C(c2ccccc2)(c2ccccc2)C1=O (stereo not drawn) [Doxapram hydrochloride] + CCCCNC(=O)OCC#CI [3-iodo-2-propynyl butylcarbamate (IPBC)],88.6 ± 1.3,91.14 ± 0.32
CC(C)c1cccc(C(C)C)c1O [Propofol] + CCCCNC(=O)OCC#CI [3-iodo-2-propynyl butylcarbamate (IPBC)],101 ± 2.9,98.4 ± 1.3
CCCCC(CC)CN1CN(CC(CC)CCCC)CC(C)(N)C1 (stereo not drawn) [Hexetidine] + CCCCNC(=O)OCC#CI [3-iodo-2-propynyl butylcarbamate (IPBC)],28.6 ± 8.6,91.1 ± 1.8
CN(C)CCCSC(=N)N [Dimaprit dihydrochloride] + CCCCNC(=O)OCC#CI [3-iodo-2-propynyl butylcarbamate (IPBC)],93.9 ± 6.5,95.8 ± 4.3
C#C[C@]1(O)CC[C@H]2[C@@H]3CCc4cc(OC)ccc4[C@H]3CC[C@@]21C [Ethynylestradiol 3-methyl ether] + CCCCNC(=O)OCC#CI [3-iodo-2-propynyl butylcarbamate (IPBC)],87 ± 16,88.9 ± 12
Cc1c(N(C)CS(=O)(=O)O)c(=O)n(-c2ccccc2)n1C [Dipyrone] + CCCCNC(=O)OCC#CI [3-iodo-2-propynyl butylcarbamate (IPBC)],92.4 ± 6.7,87.9 ± 5.2
CC(C)N1CCN(c2ccc(OCC3COC(Cn4cncn4)(c4ccc(Cl)cc4Cl)O3)cc2)CC1 (stereo not drawn) [Terconazole] + CCCCNC(=O)OCC#CI [3-iodo-2-propynyl butylcarbamate (IPBC)],69.9 ± 2.5,87 ± 1.3
Cc1ccc(-c2ncc(Cl)cc2-c2ccc(S(C)(=O)=O)cc2)cn1 [Etoricoxib] + CCCCNC(=O)OCC#CI [3-iodo-2-propynyl butylcarbamate (IPBC)],88.79 ± 0.48,91.14 ± 0.73
CC(=O)N1CCN(c2ccc(OCC3COC(Cn4ccnc4)(c4ccc(Cl)cc4Cl)O3)cc2)CC1 (stereo not drawn) [Ketoconazole] + CCCCNC(=O)OCC#CI [3-iodo-2-propynyl butylcarbamate (IPBC)],3.34 ± 0.48,2.52 ± 0.42
CO[C@@]1(NC(=O)C2SC(=C(C(N)=O)C(=O)O)S2)C(=O)N2C(C(=O)O)=C(CSc3nnnn3C)CS[C@@H]21 (stereo partly drawn) [Cefotetan] + CCCCNC(=O)OCC#CI [3-iodo-2-propynyl butylcarbamate (IPBC)],94.8 ± 2.4,96.5 ± 1.9
COc1ccnc(C[S+]([O-])c2nc3cc(OC(F)F)ccc3[nH]2)c1OC (stereo not drawn) [Pantoprazole sodium] + CCCCNC(=O)OCC#CI [3-iodo-2-propynyl butylcarbamate (IPBC)],73.5 ± 2.4,98.9 ± 0.94
COc1cc([C@@H]2c3cc4c(cc3[C@H](O)[C@H]3COC(=O)[C@H]23)OCO4)cc(OC)c1OC [Podophyllotoxin] + CCCCNC(=O)OCC#CI [3-iodo-2-propynyl butylcarbamate (IPBC)],104 ± 6.3,102 ± 4.5
CN[C@@H]1C[C@@H](c2ccc(Cl)c(Cl)c2)c2ccccc21 [Indatraline hydrochloride] + CCCCNC(=O)OCC#CI [3-iodo-2-propynyl butylcarbamate (IPBC)],29.4 ± 4.9,79.5 ± 1.7
C[C@]12Cc3c[nH]nc3C[C@@H]1CC[C@@H]1[C@@H]2CC[C@@]2(C)[C@H]1CC[C@]2(C)O [Stanozolol] + CCCCNC(=O)OCC#CI [3-iodo-2-propynyl butylcarbamate (IPBC)],91.02 ± 0.16,95.9
CCOC1O[C@H]([C@@H](COCc2ccccc2)OCc2ccccc2)[C@H](OCc2ccccc2)[C@H]1O (stereo partly drawn) [Tribenoside] + CCCCNC(=O)OCC#CI [3-iodo-2-propynyl butylcarbamate (IPBC)],75.4 ± 2.1,88.1 ± 1.1
COC(c1ccccc1)(c1ccccc1)[C@H](Oc1nc(C)cc(C)n1)C(=O)O [Ambrisentan] + CCCCNC(=O)OCC#CI [3-iodo-2-propynyl butylcarbamate (IPBC)],89.3 ± 5.7,93.9 ± 3.9
NS(=O)(=O)c1cc2c(cc1C(F)(F)F)NCNS2(=O)=O [Hydroflumethiazide] + CCCCNC(=O)OCC#CI [3-iodo-2-propynyl butylcarbamate (IPBC)],89.1 ± 1.1,92.4 ± 0.73
CCn1cc(C(=O)O)c(=O)c2cc(F)c(N3CCNCC3)nc21 [Enoxacin] + CCCCNC(=O)OCC#CI [3-iodo-2-propynyl butylcarbamate (IPBC)],83.9 ± 1.6,87 ± 1.5
NC(=O)N1c2ccccc2CC(=O)c2ccccc21 [Oxcarbazepine] + CCCCNC(=O)OCC#CI [3-iodo-2-propynyl butylcarbamate (IPBC)],83.4 ± 2.4,92.9 ± 1.9
